Assay results: PubChem BioAssay AID602123 (The Scripps Research Institute Molecular Screening Center, 2011)
Hit rate of the full screen: of about 360,000 compounds, about 1,500 (0.42%) were called active. No stated cut-off is given here; in the data, active means inhibition above about 13% (passing the limit was not always enough); inactive means the rest. This excerpt belongs to a sample that is enriched for actives.

target: Lon protease (Escherichia coli (strain K12)) (UniProt P0A9M0); test: E. coli eLon protease inhibition – biochemical, fluorescence polarization, primary screen (AID 602123);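 further: 0% = enzyme with probe and DMSO and 100% = no enzyme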; details: purified E. coli Lon protease, at 7.94 µM, active compounds read high
Sequence (P0A9M0 whole entry, looked up): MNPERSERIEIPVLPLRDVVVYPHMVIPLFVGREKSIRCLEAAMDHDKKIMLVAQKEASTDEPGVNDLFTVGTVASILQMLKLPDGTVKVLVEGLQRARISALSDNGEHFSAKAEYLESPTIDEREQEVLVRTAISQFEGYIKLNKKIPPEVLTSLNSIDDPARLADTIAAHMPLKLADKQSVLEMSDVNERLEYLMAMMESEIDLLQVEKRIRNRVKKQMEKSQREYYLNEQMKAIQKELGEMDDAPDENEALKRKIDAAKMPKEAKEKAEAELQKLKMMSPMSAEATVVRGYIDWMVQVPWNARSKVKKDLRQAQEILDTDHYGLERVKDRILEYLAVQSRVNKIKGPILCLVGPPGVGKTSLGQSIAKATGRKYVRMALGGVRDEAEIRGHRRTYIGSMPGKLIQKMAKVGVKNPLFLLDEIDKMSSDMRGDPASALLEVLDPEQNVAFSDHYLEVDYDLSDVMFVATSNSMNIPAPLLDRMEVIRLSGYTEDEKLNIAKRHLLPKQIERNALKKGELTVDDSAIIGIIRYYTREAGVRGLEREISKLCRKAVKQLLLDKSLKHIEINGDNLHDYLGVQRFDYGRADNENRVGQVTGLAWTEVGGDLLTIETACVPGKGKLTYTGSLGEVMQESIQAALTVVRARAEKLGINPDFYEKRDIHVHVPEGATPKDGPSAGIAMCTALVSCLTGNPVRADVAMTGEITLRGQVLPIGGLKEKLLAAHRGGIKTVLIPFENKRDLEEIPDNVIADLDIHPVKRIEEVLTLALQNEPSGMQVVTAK

SMILES	inhibition
CCc1ccc(NC(=O)C(=O)N/N=C(\C)CC(=O)NCCOC)cc1	28.6% (active)
CCn1c(CC(=O)Nc2ccc(C)cc2)nnc1SCC(=O)Nc1nc(C)cs1	0.33% (inactive)
COc1ccc(C)cc1NC(=O)CCS(=O)(=O)c1cccc2nonc12	-0.09% (inactive)
Cc1ccc(S(=O)(=O)N2CCN(C(=O)CSc3cc(C)ccc3C)CC2)c(C)c1	1.59% (inactive)
Cc1cc(Br)ccc1NC(=O)CN(C)C(=O)CN1C(=O)NC2(CCCC2)C1=O	-8.08% (inactive)
Cc1cccc(C)c1N1CCN(S(=O)(=O)N2CCCCC2)CC1	2.21% (inactive)
Cc1ccc2cccc(S(=O)(=O)N3CCN(c4ccccc4F)CC3)c2n1	1.99% (inactive)
Cc1cc(-c2nnc(CCC(=O)NC(c3ccccc3)c3ccccc3)o2)no1	5.3% (inactive)
CC(=O)NC(=S)Nc1ccc(NC(=S)NC(=O)c2ccc([N+](=O)[O-])cc2)cc1	21.3% (active)
CC1(C)CC(N2CCN(C(c3ccccc3)c3ccccc3)CC2)=CC(=[N+]2CCCCC2)C1	-3.99% (inactive)
COc1ccc(C(=O)NCc2nnc(SCC(=O)NC3=NCCS3)n2C)cc1	1.04% (inactive)
CNc1cnc(-c2cc(OC)c(OC)c(OC)c2)cn1	1.98% (inactive)
O=C1C(C=NCC2CCCO2)=C(O)c2ccccc21 (stereo unspecified)	3.5% (inactive)
CC(=O)CC[C@@H](C)O[C@@H]1OC(C)[C@H](O)CC1O (stereo partly specified)	1.06% (inactive)
COC(=O)c1cc(NC(=O)c2cc(C(C)(C)C)nn2Cc2cccc(C)c2)ccc1N1CCOCC1	7.4% (inactive)
COc1cccc(CNC(=O)CCC2CCCN(C(=O)c3ccc(F)c(Cl)c3)C2)c1 (stereo unspecified)	-13.9% (inactive)
CCOC(=O)Cn1c(SC)nc2sc3c(c2c1=O)CC(C)(C)OC3	-4.5% (inactive)
COc1cc(OC)cc(C(=O)NNC(=O)Cc2cccs2)c1	-9.81% (inactive)
COCCCNC(=S)NC(=O)c1ccc([N+](=O)[O-])cc1	-1.2% (inactive)
CC(C)Cc1ccc(-c2cc3nc(NCc4cccc(Cl)c4)ccn3n2)cc1	-0.63% (inactive)
CC1=NN(C(=O)CCCc2ccccc2)C(O)(C(F)(F)F)C1 (stereo unspecified)	-1.58% (inactive)
CCCCOCCCNC(=O)C[C@@H]1C[C@@]2(C(=O)OC)CCCCC=C2N(CCC2=CCCCC2)C1=O	14.4% (active)
CSc1ccc(S(=O)(=O)N2CCC(C(=O)NCCc3ccccc3)CC2)cc1	11% (inactive)
Cc1cc(OCCN2CCCC2)cc(C(C)C)c1	3.29% (inactive)

SMILES	inhibition
c1ccc(Cc2c(-c3ccco3)nc3c4ccccc4ccn23)cc1	-7.97% (inactive)
CCn1c(CSc2nncn2-c2ccc(OC)cc2)nc2cc(S(=O)(=O)N(C)C)ccc21	3.36% (inactive)
CN(C)c1ccc(Nc2c3c4c(cccc4n(C)c2=O)C(=O)c2ccccc2-3)cc1	48.2% (active)
COc1ccc(C(=O)NC(C)CCc2ccccc2)c(OC)c1 (stereo unspecified)	35.8% (active)
Cc1nc2nc3c(cn2n1)C(=O)CC(c1ccccc1)C3 (stereo unspecified)	6.37% (inactive)
O=C(NCCOc1cccnc1)c1ccc(OC2CCN(Cc3ccccn3)CC2)cc1	6.74% (inactive)
COc1ccc(NC(=S)NCc2cccs2)c(OC)c1	-8.04% (inactive)
Nc1ccc2nc3c(=O)[nH]c(=S)[nH]c3nc2c1	182% (active)
CCOC(=O)N1CCC(NC(=O)Cc2cn(C)c3ccccc23)CC1	15.9% (active)
O=C(Cn1cnc2ccccc21)Nc1ccccc1-c1ccccc1	-15.9% (inactive)
Cc1ccccc1S(=O)(=O)NC(=O)C1(C)CCN1C(=O)C1(c2ccccc2)CCCC1 (stereo unspecified)	-3.92% (inactive)
CCOC(=O)N1CCC(NC(=O)CCc2cn(C)c3ccccc23)CC1	-2.75% (inactive)
O=C(C1CCCO1)N1CCN(C(=S)NC2CC2)CC1 (stereo unspecified)	-2.14% (inactive)
COc1ccc(CC(=O)NCc2nnc(SCC(=O)Nc3nccs3)n2C)cc1	-1.92% (inactive)
CCc1cc2c(=O)c(-c3ccon3)c(N)oc2cc1OC	-12.2% (inactive)
O=C(CN1CCCSc2ccccc21)N1CCN(S(=O)(=O)c2cccc(F)c2)CC1	19.9% (active)
C=CCSc1ccc(S(=O)(=O)N2CCN(C)CC2)cn1	2.87% (inactive)
O=C(CN1CCN(S(=O)(=O)c2cccc(Cl)c2)CC1)N1CCCCC1	-0.39% (inactive)
O=C(CCCn1c(=O)oc2ccccc21)Nc1cccnc1	0.74% (inactive)
O=C1C2C3C=CC(C4CC34)C2C(=O)N1/N=C/c1ccc(-c2ccccc2[N+](=O)[O-])o1 (stereo unspecified)	15.8% (active)
Nc1ccccc1/C=N\N=C/c1ccccc1N	25.9% (active)
CCCn1c(SCC(=O)Nc2c(C)cccc2C)nnc1C(C)C	14.6% (active)
COc1ccc(-c2cc(NC(C)=O)c3ncc(-c4cc(OC)c(OC)c(OC)c4)n3c2)cn1	2.07% (inactive)
COCCN(C(=O)c1ccccc1F)c1c(N)n(Cc2ccccc2)c(=O)[nH]c1=O	2.64% (inactive)

SMILES	inhibition
CN(CC(=O)Nc1ccc(F)c(F)c1F)C(=O)C1CC(=O)N(C2CCCC2)C1 (stereo unspecified)	-6.03% (inactive)
O=C(CCCn1c(=O)c2sccc2n(CC(=O)NCC2CCCO2)c1=O)NCc1ccco1 (stereo unspecified)	-1.12% (inactive)
O=C(NC(=O)c1ccc(Cl)c(Cl)c1)OC1CCS(=O)(=O)C1 (stereo unspecified)	-3.19% (inactive)
CCc1cc2c(=O)c(-c3nc4ccccc4n3C)c(CCCC(=O)O)oc2cc1OC(=O)C(C)(C)C	-5.21% (inactive)
CCNC(=S)N1CCN(S(=O)(=O)c2ccc(Cl)s2)CC1	3.82% (inactive)
Cc1cc(NS(=O)(=O)c2ccc(NC(=S)NC(=O)c3ccc(F)cc3Cl)cc2)no1	2.44% (inactive)
COc1ccc2[nH]c(C)c(CCN(Cc3cccs3)C(=S)Nc3ccccc3OC)c2c1	18.1% (active)
CCOC(=O)c1cc2cc(OC)ccc2n1C1CCN(C)CC1	3.4% (inactive)
CCOCC(=O)NCc1ccc2c(c1)cc(C)n2C	13.8% (inactive)
CCn1c(CNC(=O)c2cc(OC)c(OC)c(OC)c2)cc2cc(C)ccc21	-10.1% (inactive)
N#CC1=C(N)Oc2cc(O)ccc2C1C1CCCCC1 (stereo unspecified)	-1.88% (inactive)
Cn1cc(CCC(=O)N2CCCC(C(=O)c3ccc(C(C)(C)C)cc3)C2)cn1 (stereo unspecified)	-1.82% (inactive)
Cc1cnc(CN(C)C(=O)C2CCC(=O)N(CCc3cccc(F)c3)C2)[nH]1 (stereo unspecified)	0.28% (inactive)
CCN1CCN(CC(=O)c2cc(OC)c(OC)c(OC)c2)CC1	7.78% (inactive)
Cc1nc(N)sc1-c1ccccc1	-2.59% (inactive)
CCOC(=O)C(C(=O)c1ccccc1)C(c1ccccc1)c1nccc2ccccc12 (stereo unspecified)	-5.25% (inactive)
Cc1ccccc1Nc1nc(N)nc(CN2CCN(c3ccccn3)CC2)n1	16.7% (active)
N#CC1=C(N)OC2=C(C(=O)CCC2)C1C1CC=CCC1 (stereo unspecified)	20% (active)
NC(=O)C1CCCN(CC(=O)N2CCN(c3ccccc3)CC2)C1 (stereo unspecified)	-1.63% (inactive)
c1cc(-n2cnnn2)ccc1NC1=NCCC1	-0.06% (inactive)
CCCOn1c(-n2nc(C)cc2C)nc2ccccc2c1=O	-4.29% (inactive)
N#Cc1cc([N+](=O)[O-])ccc1NCC1CCCO1 (stereo unspecified)	7.82% (inactive)
Cc1ccc2nc(-c3ccco3)c(Cc3cccc(Cl)c3)n2c1	-7.22% (inactive)
